# Reference: PubChem BioAssay (EPA / NIEHS)
# Records with an inconclusive call do not appear. Activity calls are given as the source filed them. The calls were made as follows: active = hit-call score of the fitted dose curve at least 0.9, where 1 is the maximum; inconclusive = response in the unintended direction; inactive = score below 0.9.
# Test: ACEA_ER_80hr: ACEA Biosciences xCELLigence Real-Time Cell Analysis on Estrogen Receptor Agonism for Proliferation (AID 2282667)
# Settings: T47D proliferation, impedance (xCELLigence), 80 h
# Method in brief: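 Real-time electrical impedance tracked growth of the human breast line T47D, with the 80 h post-dosing value used. Dosing spanned eight 1:4 steps down from a 100 uM final top concentration, run in duplicate.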
Compound,outcome,AC50
Nc1ccc(N=Nc2ccc(-c3ccc(N=Nc4c(S(=O)(=O)O)cc5cc(S(=O)(=O)O)c(N=Nc6ccccc6)c(O)c5c4N)cc3)cc2)c(N)c1,inactive,
N#CCCO,inactive,
O=C(Cc1ccccc1)c1ccccc1,inactive,
Cc1ccc2ccccc2c1C,,13.5 µM (active)
